In PubChem BioAssay (EPA / NIEHS):
Calls of active or inactive are those of the source. The calls were made as follows: active = hit-call score of the fitted dose curve at least 0.9, where 1 is the maximum; inactive = score below 0.9.

How the values were obtained:
Settings in all cases: mRNA level, 48 h; actives raise or lower the signal
[1] = read-out: Insulin Like Growth Factor 1 (IGF1), IGF1 (gene 3479); test: LTEA_HepaRG_IGF1: Life Technologies and Expression Analysis (LTEA) Assay for Insulin Like Growth Factor 1 (IGF1) using HepaRG (AID 2283506)
Outline: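 Expression measured by TaqMan qRT-PCR on a Fluidigm array, with three housekeeping genes for normalisation, after 48 h treatment of HepaRG cells. Top concentration 100 uM with half-log steps, 0.5% DMSO vehicle, bidirectional fit.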

[2] = read-out: Intercellular Adhesion Molecule 1 (ICAM1), ICAM1 (gene 3383); test: LTEA_HepaRG_ICAM1: Life Technologies and Expression Analysis (LTEA) Assay for Intercellular Adhesion Molecule 1 (ICAM1) using HepaRG (AID 2283507)
Outline: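 Gain or loss of transcript in HepaRG hepatic cells is quantified by qRT-PCR after 48 h chemical exposure (up to 100 uM, half-log steps), with DMSO as baseline.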

[3] = read-out: Insulin-like growth factor-binding protein 1 (IGFBP1), IGFBP1 (gene 3484); test: LTEA_HepaRG_IGFBP1: Life Technologies and Expression Analysis (LTEA) Assay for Insulin-like growth factor-binding protein 1 (IGFBP1) using HepaRG (AID 2283508)
Outline: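 mRNA induction or loss was quantified by qRT-PCR after 48 h chemical exposure of human HepaRG cells, with 0.5% DMSO as vehicle and baseline. Concentration-response over eight points up to 100 uM.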

[4] = read-out: Interleukin 6 Receptor (IL6R), IL6R (gene 3570); test: LTEA_HepaRG_IL6R: Life Technologies and Expression Analysis (LTEA) Assay for Interleukin 6 Receptor (IL6R) using HepaRG (AID 2283510);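 as to AC50: differentiated human HepaRG liver cells in serum-free induction medium; TaqMan qRT-PCR signal normalized to ACTB GAPDH and POLR2A housekeeping genes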
Outline: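 IL6R transcript level by qRT-PCR after 48 h chemical exposure (8-point, half-log, max 100 uM, 0.5% DMSO vehicle) of HepaRG cells in serum-free induction medium. Normalized to three housekeeping genes; curves fitted in both directions relative to DMSO.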

[5] = read-out: Potassium channel subfamily K member 1 (KCNK1), KCNK1 (gene 3775); test: LTEA_HepaRG_KCNK1: Life Technologies and Expression Analysis (LTEA) Assay for Potassium channel subfamily K member 1 (KCNK1) using HepaRG (AID 2283511)
Outline: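 Human HepaRG cultures receive test chemicals for 48 h in 0.5% DMSO, top concentration 100 uM with half-log dilutions. Induction or suppression of KCNK1 mRNA relative to DMSO is derived by bidirectional fitting of qRT-PCR data.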

[6] = read-out: Keratin 19 (KRT19), KRT19 (gene 3880); test: LTEA_HepaRG_KRT19: Life Technologies and Expression Analysis (LTEA) Assay for Keratin 19 (KRT19) using HepaRG (AID 2283512)
Outline: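 Gene-expression endpoint in the human liver line HepaRG after 48 h exposure to up to 100 uM test chemical with 0.5% DMSO vehicle; KRT19 mRNA by qRT-PCR, analyzed bidirectionally versus DMSO.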

[7] = read-out: MicroRNA 122 (MIR122), gene 406906; test: LTEA_HepaRG_MIR122: Life Technologies and Expression Analysis (LTEA) Assay for MicroRNA 122 (MIR122) using HepaRG (AID 2283516); also: the transcript read is the microRNA miR-122
Outline: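 Expression measured by microfluidic qRT-PCR with three housekeeping genes for normalisation, after 48 h treatment of HepaRG cultures. Eight concentrations (top 100 uM, half-log steps, 0.5% DMSO vehicle) in duplicate; gain or loss fitted relative to vehicle.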

[8] = read-out: matrix metalloproteinase-10 (MMP10), MMP10 (gene 4319); test: LTEA_HepaRG_MMP10: Life Technologies and Expression Analysis (LTEA) Assay for matrix metalloproteinase-10 (MMP10) using HepaRG (AID 2283517)
Outline: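 In differentiated HepaRG cultures kept in 0.5% DMSO, test chemicals act for 48 h over an eight-point range with a top dose of 100 uM. Expression is then quantified by TaqMan RT-PCR against ACTB, GAPDH and POLR2A.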

MYC, MYC (gene 4609) = test: LTEA_HepaRG_MYC: Life Technologies and Expression Analysis (LTEA) Assay for MYC using HepaRG (AID 2283518)
Outline: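 Cells are thawed, plated and cultured 48 h, then treated for 48 h with test chemicals (eight half-log concentrations from 100 uM, 0.5% DMSO vehicle). RNA is isolated and MYC expression quantified by qRT-PCR against three housekeeping genes.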

[9] = read-out: matrix metalloproteinase-3 (MMP3), MMP3 (gene 4314); test: LTEA_HepaRG_MMP3: Life Technologies and Expression Analysis (LTEA) Assay for matrix metalloproteinase-3 (MMP3) using HepaRG (AID 2283519)
Outline: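 Human liver HepaRG cultures received chemicals (top concentration 100 uM, 0.5% DMSO) for 48 h in duplicate. MMP3 mRNA induction or loss was then assessed via TaqMan qRT-PCR with housekeeping-gene normalisation.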

[10] = read-out: Paternally Expressed 10 (PEG10), PEG10 (gene 23089); test: LTEA_HepaRG_PEG10: Life Technologies and Expression Analysis (LTEA) Assay for Paternally Expressed 10 (PEG10) using HepaRG (AID 2283520);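 as to AC50: differentiated HepaRG human liver cells in serum-free induction medium with 0.5% DMSO; PEG10 transcript by qRT-PCR normalised to ACTB GAPDH and POLR2A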
Outline: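 PEG10 transcript measured by Fluidigm qRT-PCR, normalized to three housekeeping genes, in HepaRG cells treated 48 h (highest 100 uM, half-log steps, 0.5% DMSO vehicle). Cells plated 48 h before switching to serum-free induction medium.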

[11] = read-out: Protein phosphatase 2A (PPP2R4), PTPA (gene 5524); test: LTEA_HepaRG_PPP2R4: Life Technologies and Expression Analysis (LTEA) Assay for Protein phosphatase 2A (PPP2R4) using HepaRG (AID 2283522)
Outline: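 Expression was quantified by Fluidigm qRT-PCR normalised to three housekeeping genes after 48 h treatment. Human HepaRG cells received an 8-point series from 100 µM downward by half-logs, in duplicate with 0.5% DMSO vehicle and 1 mM phenobarbital as induction control.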

[12] = read-out: Phosphatase and tensin (PTEN), PTEN (gene 5728); test: LTEA_HepaRG_PTEN: Life Technologies and Expression Analysis (LTEA) Assay for Phosphatase and tensin (PTEN) using HepaRG (AID 2283523)
Outline: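 Expression of PTEN is quantified in the human liver line HepaRG following two days of dosing (top concentration 100 uM, half-log dilutions, 0.5% DMSO). Values derive from bidirectional curve fitting relative to DMSO controls.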

[13] = read-out: solute carrier (SLC22A1), SLC22A1 (gene 6580); test: LTEA_HepaRG_SLC22A1: Life Technologies and Expression Analysis (LTEA) Assay for solute carrier (SLC22A1) using HepaRG (AID 2283524);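 as to AC50: differentiated human HepaRG liver cells in serum-free induction medium; TaqMan qRT-PCR normalized to ACTB GAPDH and POLR2A housekeeping genes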
Outline: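 Transcript induction or suppression of SLC22A1 in human HepaRG cultures is scored after 48 h chemical treatment, with DMSO (0.5%) as baseline for bidirectional fitting. Concentrations span eight half-log points topping at 100 uM.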

[14] = read-out: Pyruvate Dehydrogenase Kinase 4 (PDK4), PDK4 (gene 5166); test: LTEA_HepaRG_PDK4: Life Technologies and Expression Analysis (LTEA) Assay for Pyruvate Dehydrogenase Kinase 4 (PDK4) using HepaRG (AID 2283525)
Outline: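 Eight-point, half-log concentration series (max 100 uM, 0.5% DMSO) applied to differentiated HepaRG cells for 48 h in duplicate. Endpoint: PDK4 mRNA induction or repression by qRT-PCR against DMSO baseline.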

[15] = read-out: JUN Transcription Factor, JUN (gene 3725); test: LTEA_HepaRG_JUN: Life Technologies and Expression Analysis (LTEA) Assay for JUN Transcription Factor using HepaRG (AID 2283513)
Outline: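 mRNA measured by TaqMan qRT-PCR after 48 h chemical exposure of HepaRG cultures; normalization to three housekeeping genes. Duplicate eight-point half-log curves from 100 uM in 0.5% DMSO; gain or loss fitted against DMSO baseline.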

[16] = read-out: Nuclear factor NF-kappa-B p105 subunit (Homo sapiens) (UniProt P19838); test: LTEA_HepaRG_NFKB1: Life Technologies and Expression Analysis (LTEA) Assay for Nuclear Factor Kappa B Subunit 1 (NFKB1) using HepaRG (AID 2283521)
Outline: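 HepaRG, 48 h exposure; 8-pt half-log series from 100 uM in 0.5% DMSO; duplicates. Readout: NFKB1 mRNA by qRT-PCR (Fluidigm arrays), housekeeping-normalized. Gain/loss fit vs DMSO baseline.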

Measured: AC50

Nuclear factor NF-kappa-B p105 subunit (Homo sapiens), sequence (P19838 whole entry, looked up): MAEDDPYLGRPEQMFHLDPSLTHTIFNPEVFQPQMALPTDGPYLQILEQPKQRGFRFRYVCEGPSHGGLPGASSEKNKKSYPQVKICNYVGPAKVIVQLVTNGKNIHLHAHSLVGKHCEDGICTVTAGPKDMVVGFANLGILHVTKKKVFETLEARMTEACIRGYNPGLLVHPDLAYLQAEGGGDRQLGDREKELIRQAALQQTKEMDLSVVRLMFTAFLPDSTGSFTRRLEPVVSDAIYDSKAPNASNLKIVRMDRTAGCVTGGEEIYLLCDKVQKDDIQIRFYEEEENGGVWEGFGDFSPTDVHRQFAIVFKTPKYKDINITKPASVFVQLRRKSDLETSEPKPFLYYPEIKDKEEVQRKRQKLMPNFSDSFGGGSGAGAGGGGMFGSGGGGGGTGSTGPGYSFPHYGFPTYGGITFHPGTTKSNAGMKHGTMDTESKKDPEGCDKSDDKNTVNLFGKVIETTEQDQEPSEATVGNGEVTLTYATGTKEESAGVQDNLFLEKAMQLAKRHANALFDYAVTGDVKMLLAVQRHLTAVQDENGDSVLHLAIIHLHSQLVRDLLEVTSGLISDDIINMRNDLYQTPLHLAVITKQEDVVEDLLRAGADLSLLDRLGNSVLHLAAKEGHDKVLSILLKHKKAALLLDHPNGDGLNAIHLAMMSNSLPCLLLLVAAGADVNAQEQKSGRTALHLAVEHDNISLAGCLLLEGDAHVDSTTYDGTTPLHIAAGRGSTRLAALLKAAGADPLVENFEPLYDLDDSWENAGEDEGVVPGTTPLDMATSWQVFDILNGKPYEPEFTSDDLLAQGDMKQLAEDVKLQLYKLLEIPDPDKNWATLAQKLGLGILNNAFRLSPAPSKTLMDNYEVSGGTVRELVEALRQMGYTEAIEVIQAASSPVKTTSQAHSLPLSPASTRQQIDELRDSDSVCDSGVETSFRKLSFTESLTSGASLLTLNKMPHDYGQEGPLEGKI

S=C([S-])NCCNC(=S)[S-].[Mn+2]
inactive: [5] | [8] | [9]
active: [1] 5 µM | [2] 6.29 µM | [3] 0.194 µM | [4] 3.93 µM | [6] 10 µM | [7] 2.03 µM | MYC, MYC (gene 4609) 8.74 µM | [10] 0.302 µM | [11] 5.29 µM | [12] 4.48 µM | [13] 2.8 µM | [14] 5.86 µM

C[C@]12CC[C@@H]3c4ccc(O)cc4C[C@@H](CCCCCCCCCS(=O)CCCC(F)(F)C(F)(F)F)[C@H]3[C@@H]1CC[C@@H]2O (some centres not stated)
active: [2] 0.0415 µM | [3] 22.3 µM | [4] 24.3 µM | [5] 0.0883 µM | [15] 0.0859 µM | [7] 28.7 µM | [8] 0.116 µM | MYC, MYC (gene 4609) 0.0578 µM | [9] 0.084 µM | [10] 5.19 µM | [16] 0.0508 µM | [11] 0.0315 µM | [13] 14.5 µM | [14] 12.7 µM
inactive: [1] | [6] | [12]

OB(O)O
not listed: [16]
inactive: all other assays above

CCOC(=O)c1ccc(O)cc1
not listed: [16]
inactive: all other assays above

Cc1nn(C)c(Oc2ccccc2)c1C=NOCc1ccc(C(=O)OC(C)(C)C)cc1
inactive: [15] | [12] | [14]
active: [1] 3.22 µM | [2] 16.8 µM | [3] 9.63 µM | [4] 1.28 µM | [5] 12.9 µM | [6] 2.05 µM | [7] 30.3 µM | [8] 50 µM | MYC, MYC (gene 4609) 8.62 µM | [9] 34.4 µM | [10] 1.15 µM | [11] 5.33 µM | [13] 12.3 µM

COc1c(Cl)ccc(Cl)c1C(=O)O
not listed: [16]
inactive: all other assays above

N[C@@H](Cc1cc(I)c(Oc2ccc(O)c(I)c2)c(I)c1)C(=O)O
active: [2] 40 µM | [4] 40 µM | [6] 0.0152 µM | [10] 8.92 µM | [13] 65.7 µM | [14] 0.0111 µM
not listed: [16]
inactive: all other assays above
